From PubChem BioAssay (NCI)
Compounds without any hit were thinned out: in the full panel of roughly 83,000, 20% have a hit.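 Percent growth is the endpoint: 0 to 100 indicates growth inhibition (40 means 60% inhibition), 0 means no net growth, and negative values indicate cell death.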 Activity calls are given as the source filed them. The calls were made as follows: active = growth percent below 10; inactive = the rest.

Assays:
Assay in all cases: NCI-60 one-dose screen, 48 h (100 = growth as untreated, 0 = no growth, -100 = all killed)
Details in all cases: 10 µM unless noted
SK-MEL-2 melanoma = test system: SK-MEL-2 melanoma
EKVX NSCLC = test system: EKVX NSCLC
SN12C renal = test system: SN12C renal
UO-31 renal = test system: UO-31 renal
TK-10 renal = test system: TK-10 renal
ACHN renal = test system: ACHN renal
CAKI-1 renal = test system: CAKI-1 renal
A498 renal = test system: A498 renal
CCRF-CEM leukemia = test system: CCRF-CEM leukemia
MOLT-4 leukemia = test system: MOLT-4 leukemia
SR leukemia = test system: SR leukemia
RPMI-8226 leukemia = test system: RPMI-8226 leukemia
OVCAR-8 ovarian = test system: OVCAR-8 ovarian
OVCAR-5 ovarian = test system: OVCAR-5 ovarian
OVCAR-4 ovarian = test system: OVCAR-4 ovarian
SK-OV-3 ovarian = test system: SK-OV-3 ovarian
IGROV1 ovarian = test system: IGROV1 ovarian
OVCAR-3 ovarian = test system: OVCAR-3 ovarian
HS 578T breast = test system: HS 578T breast
NCI/ADR-RES ovarian = test system: NCI/ADR-RES ovarian

Measured: growth

C#Cc1cccc(NC(=O)Nc2ccc(NC(=O)CCl)cc2)c1
active: SK-MEL-2 melanoma -25% [8.25 µM] | SN12C renal -9.22% [8.25 µM] | UO-31 renal -97.4% [8.25 µM] | TK-10 renal -71.4% [8.25 µM] | ACHN renal -99.5% [8.25 µM] | CAKI-1 renal 9.01% [8.25 µM] | CCRF-CEM leukemia -29.8% [8.25 µM] | MOLT-4 leukemia -9.78% [8.25 µM] | SR leukemia -36.4% [8.25 µM] | RPMI-8226 leukemia -37.1% [8.25 µM] | OVCAR-8 ovarian -14.9% [8.25 µM] | OVCAR-5 ovarian -14.5% [8.25 µM] | OVCAR-4 ovarian -50.8% [8.25 µM] | SK-OV-3 ovarian -86.7% [8.25 µM] | IGROV1 ovarian -88% [8.25 µM] | OVCAR-3 ovarian -88% [8.25 µM] | HS 578T breast -4.85% [8.25 µM] | NCI/ADR-RES ovarian -8.33% [8.25 µM]
inactive: EKVX NSCLC 88.3% [8.25 µM] | A498 renal 76.4% [8.25 µM]

COc1nc(N)nc(-n2c(-c3ccc(C)cc3)nc3ccccc32)c1NCc1ccc(C)cc1
inactive: SK-MEL-2 melanoma 99.9% | EKVX NSCLC 94.9% | SN12C renal 90% | UO-31 renal 59.9% | TK-10 renal 98.4% | ACHN renal 93.7% | CAKI-1 renal 40.7% | A498 renal 80.7% | CCRF-CEM leukemia 94.5% | MOLT-4 leukemia 83.3% | SR leukemia 80.5% | RPMI-8226 leukemia 81.2% | OVCAR-8 ovarian 94.1% | OVCAR-5 ovarian 88.5% | OVCAR-4 ovarian 95% | SK-OV-3 ovarian 110% | IGROV1 ovarian 80.1% | OVCAR-3 ovarian 111% | HS 578T breast 83.6% | NCI/ADR-RES ovarian 90.1%

COc1ccncc1C#Cc1cncc(C(=O)Nc2ccc(CN3CCN(C)CC3)c(C(F)(F)F)c2)c1
inactive: EKVX NSCLC 38.4% | SN12C renal 17.7% | UO-31 renal 11.7% | TK-10 renal 50.6% | ACHN renal 13.2% | CAKI-1 renal 15.4% | A498 renal 28.9% | CCRF-CEM leukemia 12.3% | MOLT-4 leukemia 22.5% | RPMI-8226 leukemia 25.8% | OVCAR-8 ovarian 36.7% | OVCAR-5 ovarian 22.2% | OVCAR-4 ovarian 30.7% | SK-OV-3 ovarian 32.7% | IGROV1 ovarian 11.3% | OVCAR-3 ovarian 43.5% | HS 578T breast 11.8% | NCI/ADR-RES ovarian 54.6%
active: SK-MEL-2 melanoma -0.485% | SR leukemia 9.65%

CC(=O)N1N=C(c2cccc(Nc3ccncc3)c2)CC1c1ccc2c(c1)OCO2 (centres undefined)
inactive: SK-MEL-2 melanoma 99.9% | EKVX NSCLC 63% | SN12C renal 81% | UO-31 renal 84.5% | TK-10 renal 98.1% | ACHN renal 101% | CAKI-1 renal 81.8% | A498 renal 70.7% | CCRF-CEM leukemia 81.2% | MOLT-4 leukemia 77.7% | SR leukemia 31.5% | RPMI-8226 leukemia 78.3% | OVCAR-8 ovarian 91.4% | OVCAR-5 ovarian 94.1% | OVCAR-4 ovarian 90.3% | SK-OV-3 ovarian 78.3% | IGROV1 ovarian 91.9% | OVCAR-3 ovarian 96% | HS 578T breast 80% | NCI/ADR-RES ovarian 97.2%

Clc1ccc(C2CC(c3cccc(Nc4ccncc4)c3)=NN2c2ccc(Cl)cc2)cc1 (centres undefined)
inactive: SK-MEL-2 melanoma 85.8% | EKVX NSCLC 72.3% | SN12C renal 39.6% | TK-10 renal 50.5% | A498 renal 72.1% | OVCAR-5 ovarian 65.4% | SK-OV-3 ovarian 83.7% | OVCAR-3 ovarian 31% | HS 578T breast 54% | NCI/ADR-RES ovarian 11.2%
active: UO-31 renal 4.62% | ACHN renal -66.6% | CAKI-1 renal -59.6% | CCRF-CEM leukemia 2.88% | MOLT-4 leukemia -5.2% | SR leukemia 2.85% | RPMI-8226 leukemia 0.298% | OVCAR-8 ovarian -38.9% | OVCAR-4 ovarian -14.5% | IGROV1 ovarian 7.44%

CN1CCN(C(=O)OCc2nc3c(N4CCOCC4)nc(-c4ccccc4)nc3n2C)CC1
active: SK-MEL-2 melanoma -59.9% | EKVX NSCLC -76.7% | SN12C renal -86.8% | UO-31 renal -100% | TK-10 renal -70.1% | ACHN renal -100% | CAKI-1 renal -93.5% | A498 renal 3.05% | CCRF-CEM leukemia -6.94% | MOLT-4 leukemia -6.95% | SR leukemia 2.5% | RPMI-8226 leukemia -28.7% | OVCAR-8 ovarian 4.37% | OVCAR-5 ovarian -86.1% | OVCAR-4 ovarian -86.4% | IGROV1 ovarian -96.3% | OVCAR-3 ovarian -81.9% | HS 578T breast -22% | NCI/ADR-RES ovarian -16.2%
inactive: SK-OV-3 ovarian 61.5%

COc1ccc(C2CC(c3cccc(Nc4ccncc4)c3)=NN2c2ccc(Cl)cc2)cc1 (centres undefined)
inactive: SK-MEL-2 melanoma 80.4% | EKVX NSCLC 83.8% | SN12C renal 63.7% | UO-31 renal 47.6% | TK-10 renal 59.1% | ACHN renal 46.7% | CAKI-1 renal 24.5% | A498 renal 70.1% | OVCAR-5 ovarian 74.1% | OVCAR-4 ovarian 37.7% | SK-OV-3 ovarian 63.9% | IGROV1 ovarian 23% | OVCAR-3 ovarian 39.6% | HS 578T breast 60.7%
active: CCRF-CEM leukemia 4.44% | MOLT-4 leukemia -7.16% | SR leukemia 1.94% | RPMI-8226 leukemia 0.0835% | OVCAR-8 ovarian -23.4%

O=C(Nc1nc2ccc(C(=O)N3CCN(c4ccc(Cl)c(Cl)c4)CC3)cc2s1)c1ccc(NCCc2ccccc2)c([N+](=O)[O-])c1
inactive: SK-MEL-2 melanoma 104% | EKVX NSCLC 95.3% | SN12C renal 93.3% | UO-31 renal 60.7% | TK-10 renal 113% | ACHN renal 101% | CAKI-1 renal 87% | A498 renal 79.4% | CCRF-CEM leukemia 93.6% | MOLT-4 leukemia 95.7% | SR leukemia 98.4% | RPMI-8226 leukemia 85.5% | OVCAR-8 ovarian 97.3% | OVCAR-5 ovarian 91.3% | OVCAR-4 ovarian 87.3% | SK-OV-3 ovarian 107% | IGROV1 ovarian 82% | OVCAR-3 ovarian 111% | HS 578T breast 93.5% | NCI/ADR-RES ovarian 101%

NC(=O)c1cccc(-c2ccccc2N2CCCCC2)c1
inactive: SK-MEL-2 melanoma 103% | EKVX NSCLC 97.2% | SN12C renal 93.6% | UO-31 renal 82.4% | TK-10 renal 103% | ACHN renal 95.3% | CAKI-1 renal 83% | A498 renal 95.3% | CCRF-CEM leukemia 89.7% | MOLT-4 leukemia 91.1% | SR leukemia 66.4% | RPMI-8226 leukemia 74.2% | OVCAR-8 ovarian 99.7% | OVCAR-5 ovarian 95.1% | OVCAR-4 ovarian 89.9% | SK-OV-3 ovarian 94.9% | IGROV1 ovarian 92.4% | OVCAR-3 ovarian 106% | HS 578T breast 101% | NCI/ADR-RES ovarian 102%

Clc1cc(Cl)cc(N2N=C(c3cccc(Nc4ccncc4)c3)CC2c2ccc3c(c2)OCO3)c1 (centres undefined)
active: ACHN renal -27.5% | CCRF-CEM leukemia -1.31% | MOLT-4 leukemia -0.295% | SR leukemia 2.87% | OVCAR-8 ovarian -21% | IGROV1 ovarian 2.89%
inactive: SK-MEL-2 melanoma 81.7% | EKVX NSCLC 78.8% | SN12C renal 64.6% | UO-31 renal 39.5% | TK-10 renal 65.7% | CAKI-1 renal 16.4% | A498 renal 96.6% | RPMI-8226 leukemia 11.3% | OVCAR-5 ovarian 86.7% | OVCAR-4 ovarian 14.9% | SK-OV-3 ovarian 74.1% | OVCAR-3 ovarian 52.3% | HS 578T breast 50.6% | NCI/ADR-RES ovarian 66.9%

CN1CCN(c2c(F)cc(NC3=C(Cl)C(=O)c4ncccc4C3=O)cc2F)CC1
inactive: SK-MEL-2 melanoma 99.2% | EKVX NSCLC 91% | SN12C renal 84.2% | UO-31 renal 34.3% | TK-10 renal 66.9% | CAKI-1 renal 62.2% | A498 renal 88.1% | RPMI-8226 leukemia 67.1% | OVCAR-8 ovarian 78.1% | OVCAR-5 ovarian 105% | SK-OV-3 ovarian 101% | IGROV1 ovarian 57.4% | HS 578T breast 97.2% | NCI/ADR-RES ovarian 89.7%
active: ACHN renal -63% | CCRF-CEM leukemia 5.66% | MOLT-4 leukemia 0.45% | SR leukemia 4.88% | OVCAR-4 ovarian -87.8% | OVCAR-3 ovarian -28%

CNC(=O)c1c(NC(=O)c2ccc(C(C)C)cc2)sc2c(CN(C)C)c(O)ccc12
inactive: SK-MEL-2 melanoma 90.2% | EKVX NSCLC 90.2% | SN12C renal 99.4% | UO-31 renal 64.5% | TK-10 renal 86.8% | ACHN renal 66.6% | CAKI-1 renal 85.1% | A498 renal 58.9% | CCRF-CEM leukemia 56.7% | MOLT-4 leukemia 72.4% | RPMI-8226 leukemia 22.5% | OVCAR-8 ovarian 112% | OVCAR-5 ovarian 106% | OVCAR-4 ovarian 98.6% | SK-OV-3 ovarian 99.7% | IGROV1 ovarian 90.5% | OVCAR-3 ovarian 99.3% | HS 578T breast 89.6% | NCI/ADR-RES ovarian 91.3%
active: SR leukemia -9.94%

CC(C)[N+](C)(CCOC(COc1ccccc1)COc1ccccc1)C(C)C
inactive: SK-MEL-2 melanoma 87.1% | EKVX NSCLC 79.1% | SN12C renal 64.8% | UO-31 renal 88.8% | TK-10 renal 94.1% | ACHN renal 105% | CAKI-1 renal 105% | A498 renal 60% | CCRF-CEM leukemia 87.7% | MOLT-4 leukemia 98.2% | SR leukemia 91.5% | RPMI-8226 leukemia 49.3% | OVCAR-8 ovarian 104% | OVCAR-5 ovarian 104% | OVCAR-4 ovarian 78.6% | SK-OV-3 ovarian 105% | IGROV1 ovarian 76.6% | OVCAR-3 ovarian 75.4% | HS 578T breast 105% | NCI/ADR-RES ovarian 107%

O=C(Nc1ccc2ncnc(Nc3ccc(Oc4cccc(F)c4)c(Cl)c3)c2c1)c1ccc(CNCCO)cc1
inactive: SK-MEL-2 melanoma 94.2% | EKVX NSCLC 47.9% | SN12C renal 48.6% | UO-31 renal 73.9% | TK-10 renal 57.1% | ACHN renal 28.8% | CAKI-1 renal 55.4% | A498 renal 71.6% | OVCAR-8 ovarian 31.5% | OVCAR-5 ovarian 78.1% | SK-OV-3 ovarian 29.5% | OVCAR-3 ovarian 45.7% | HS 578T breast 51.3% | NCI/ADR-RES ovarian 76.9%
active: CCRF-CEM leukemia -19.9% | MOLT-4 leukemia -0.727% | SR leukemia 5.98% | RPMI-8226 leukemia 6.61% | OVCAR-4 ovarian 7.6% | IGROV1 ovarian 9.12%

O=S(=O)(NCCNc1nccc(-c2c(-c3cccc(F)c3)nc3occn23)n1)c1cccc2ccccc12
inactive: SK-MEL-2 melanoma 58.3% | EKVX NSCLC 48.5% | SN12C renal 47.6% | UO-31 renal 15.9% | TK-10 renal 47.1% | ACHN renal 40.5% | CAKI-1 renal 25% | A498 renal 37.7% | CCRF-CEM leukemia 43.8% | MOLT-4 leukemia 26.3% | SR leukemia 41.6% | RPMI-8226 leukemia 21.7% | OVCAR-8 ovarian 58.4% | OVCAR-5 ovarian 116% | OVCAR-4 ovarian 47.8% | SK-OV-3 ovarian 69% | IGROV1 ovarian 35.4% | OVCAR-3 ovarian 71.7% | HS 578T breast 64.9% | NCI/ADR-RES ovarian 48.8%
